Consider 13 compounds from PubChem BioAssay AID1224860 (National Center for Advancing Translational Sciences (NCATS), 2016).

Inconclusive results are not listed. A number with no mark means an inactive call. Activity calls are given as the source filed them. Calls come from the whole dose curve; as a rule, active = well fitted cell-killing curve with a large enough effect; inconclusive = small, poorly fitted or top-dose-only effect; inactive = flat fitted curve, though single readings scatter.

The test can be described thus: Compound cytotoxicity measured by an ATP content assay as a counter-screen for lead compounds in human iPSC derived neural progenitor cells (hNPCs). To be noted: human iPSC-derived NPC viability, ATP luminescence; series mostly up to 46.1 µM; activity, negative = cytotoxicity: at the top concentration. The method, then:
National Center for Advancing Translational Sciences [NCATS] Johns Hopkins University School of Medicine Florida State University Assay Overview: Many compounds can cause cytotoxicity at high compound concentrations. […] The compound cytotoxicity may also cause side effects or toxicity in human. Thus, the compound cytotoxicity needs to be measured in each cell type and each compound incubation time - same as these in the compound screening assay. The compound cytotoxicity can be measured by cell viability assays such as the ATP content assay. We use an ATP content assay kit for cell viability measurement. It measures ATP content (level) in human iPSC derived neural progenitor cells (hNPCs) using a luminescence readout that is proportional to viable cell numbers. Decrease in the luminescence signal after the compound treatment indicates reduced cell viability and cell death caused by compound treatment.
Assay Protocol Summary: The medium for hNPCs consists of DMEM/F12, N2 supplement (ThermoFisher, Cat.# 17502048), NEAA (ThermoFisher, Cat. # 11140050), 2 ug/ml heparin, 2 uM cyclopamine, and B27 (ThermoFisher, Cat. # 17504044). The ATP content assay kit (PerkinElmer, Cat.# 6016731) was used to determine cell viability. The reagent was reconstituted and prepared as described by the manufacturer. Cells were seeded in 384- or 1536-well assay plates and cultured at 37 C with 5% CO2 for 16 to 20 hours. The typical cell seeding density in the 1536-well plate assay is 350 cells/well in 3 ul medium for hNPCs in the tissue cultured treated/PDL coated plates. Compounds were added to cells and incubated for a specific time such as 6, 24, or 72 hours before addition of the reagent mixture of the ATP content assay kit at 1:1 ratio. After incubation at room temperature for 10 minutes, the luminescence intensity in assay plates was measured using a ViewLux plate reader (PerkinElmer). […] The percentage inhibitions of the decreased cell viability by small molecules were then calculated that indicate compound cytotoxicity.
`CC(O)CN1CCN(CC(=O)[O-])CCN(CC(=O)[O-])CCN(CC(=O)[O-])CC1.[Gd+3]` (stereo not drawn): the “activity, negative = cytotoxicity” value is 5.47%.

Regarding `COP(=S)(OC)SCN1C(=O)c2ccccc2C1=O`, the “activity, negative = cytotoxicity” value was -12.2%.

As to `O=C1C=CC[C@@H]2[C@H]3CCCN4CCC[C@@H](CN12)[C@@H]34`, the “activity, negative = cytotoxicity” value is 4.73%.

Take `O=C1CCC[C@@H]2[C@H]3CCCN4CCC[C@@H](CN12)[C@@H]34`: the “activity, negative = cytotoxicity” value is -6.59%.

For `CC(C)[C@H]1C(=O)N[C@H](CO)Cc2c[nH]c3cccc(c23)N1C`, the “activity, negative = cytotoxicity” value was -7.67%.

As to `O=c1c2ccccc2[se]n1-c1ccccc1`, the Potency is 12300 nM (active).

For `COC1(CS(=O)c2ccccc2)CCN(CCc2c[nH]c3ccc(F)cc23)CC1` (stereo not drawn), the “activity, negative = cytotoxicity” value is 0.672%.

Consider `Cc1ccc([N+](=O)[O-])[c]2c1[O][Hg]2`, for which the Potency was 869 nM (active).

For `CN1CC[C@@]2(C)c3cc(OC(=O)Nc4ccccc4)ccc3N(C)[C@@H]12`, the “activity, negative = cytotoxicity” value is -15.7%.

`S=C(SSC(=S)N1CCCCC1)N1CCCCC1`: the Potency is 245 nM (active).

Take `CC(C)N[C@@H]1CCn2c(=O)[nH]c3cccc(c32)[C@@H]1O`: the “activity, negative = cytotoxicity” value was -2.56%.

For the compound `CC(C)[N+](C)(CCC(C(N)=O)(c1ccccc1)c1ccccc1)C(C)C`, the “activity, negative = cytotoxicity” value is 1.39%.

For `Oc1ccc([C@H]2CNCc3c2ccc(O)c3O)cc1O`, the “activity, negative = cytotoxicity” value is -5.13%.
